Data as given in PubChem BioAssay.
Calls of active or inactive are those of the source.

Columns and labels:
[1] = binders of probe aFSTL3 on microarray, primary screen, stem cell growth factor project, biochemical, small-molecule microarray, fluorescence 635/667 (AID 1064); conditions: higher = more signal;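 also: measures binding of the biotinylated anti-FSTL3 antibody to printed compounds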
[2] = binders from COS7 lysate, DM2A8 probe, primary screen, torsin A project, cell lysate, small-molecule microarray, fluorescence 635/667 (AID 1065); conditions: higher = more signal, COS7 lysate expressing mutant human TOR1A
[3] = binders of probe aFGF2 on microarray, primary screen, stem cell growth factor project, biochemical, small-molecule microarray, fluorescence 635/667 (AID 1067); conditions: higher = more signal;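 also: measures binding of biotinylated aFGF2 protein to printed compounds on slides; z-score merges feature fluorescence and signal-to-noise across triplicate slides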
[4] = binders of probe aFGF10 on microarray, primary screen, stem cell growth factor project, biochemical, small-molecule microarray, fluorescence 635/667 (AID 1071); conditions: higher = more signal;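 also: score merges 667 nm spot intensity and signal to noise from triplicate slides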
[5] = biological target: Neurogenic locus notch homolog protein 2 (Homo sapiens) (UniProt Q04721); experiment: Notch2 binders on small-molecule microarrays, primary screen, biochemical, small-molecule microarray, 635 nm fluorescence, stem cell growth factors (AID 1073); conditions: Notch2 binding, higher = more signal
Neurogenic locus notch homolog protein 2 (Homo sapiens), sequence (Q04721 whole entry, looked up, canonical isoform): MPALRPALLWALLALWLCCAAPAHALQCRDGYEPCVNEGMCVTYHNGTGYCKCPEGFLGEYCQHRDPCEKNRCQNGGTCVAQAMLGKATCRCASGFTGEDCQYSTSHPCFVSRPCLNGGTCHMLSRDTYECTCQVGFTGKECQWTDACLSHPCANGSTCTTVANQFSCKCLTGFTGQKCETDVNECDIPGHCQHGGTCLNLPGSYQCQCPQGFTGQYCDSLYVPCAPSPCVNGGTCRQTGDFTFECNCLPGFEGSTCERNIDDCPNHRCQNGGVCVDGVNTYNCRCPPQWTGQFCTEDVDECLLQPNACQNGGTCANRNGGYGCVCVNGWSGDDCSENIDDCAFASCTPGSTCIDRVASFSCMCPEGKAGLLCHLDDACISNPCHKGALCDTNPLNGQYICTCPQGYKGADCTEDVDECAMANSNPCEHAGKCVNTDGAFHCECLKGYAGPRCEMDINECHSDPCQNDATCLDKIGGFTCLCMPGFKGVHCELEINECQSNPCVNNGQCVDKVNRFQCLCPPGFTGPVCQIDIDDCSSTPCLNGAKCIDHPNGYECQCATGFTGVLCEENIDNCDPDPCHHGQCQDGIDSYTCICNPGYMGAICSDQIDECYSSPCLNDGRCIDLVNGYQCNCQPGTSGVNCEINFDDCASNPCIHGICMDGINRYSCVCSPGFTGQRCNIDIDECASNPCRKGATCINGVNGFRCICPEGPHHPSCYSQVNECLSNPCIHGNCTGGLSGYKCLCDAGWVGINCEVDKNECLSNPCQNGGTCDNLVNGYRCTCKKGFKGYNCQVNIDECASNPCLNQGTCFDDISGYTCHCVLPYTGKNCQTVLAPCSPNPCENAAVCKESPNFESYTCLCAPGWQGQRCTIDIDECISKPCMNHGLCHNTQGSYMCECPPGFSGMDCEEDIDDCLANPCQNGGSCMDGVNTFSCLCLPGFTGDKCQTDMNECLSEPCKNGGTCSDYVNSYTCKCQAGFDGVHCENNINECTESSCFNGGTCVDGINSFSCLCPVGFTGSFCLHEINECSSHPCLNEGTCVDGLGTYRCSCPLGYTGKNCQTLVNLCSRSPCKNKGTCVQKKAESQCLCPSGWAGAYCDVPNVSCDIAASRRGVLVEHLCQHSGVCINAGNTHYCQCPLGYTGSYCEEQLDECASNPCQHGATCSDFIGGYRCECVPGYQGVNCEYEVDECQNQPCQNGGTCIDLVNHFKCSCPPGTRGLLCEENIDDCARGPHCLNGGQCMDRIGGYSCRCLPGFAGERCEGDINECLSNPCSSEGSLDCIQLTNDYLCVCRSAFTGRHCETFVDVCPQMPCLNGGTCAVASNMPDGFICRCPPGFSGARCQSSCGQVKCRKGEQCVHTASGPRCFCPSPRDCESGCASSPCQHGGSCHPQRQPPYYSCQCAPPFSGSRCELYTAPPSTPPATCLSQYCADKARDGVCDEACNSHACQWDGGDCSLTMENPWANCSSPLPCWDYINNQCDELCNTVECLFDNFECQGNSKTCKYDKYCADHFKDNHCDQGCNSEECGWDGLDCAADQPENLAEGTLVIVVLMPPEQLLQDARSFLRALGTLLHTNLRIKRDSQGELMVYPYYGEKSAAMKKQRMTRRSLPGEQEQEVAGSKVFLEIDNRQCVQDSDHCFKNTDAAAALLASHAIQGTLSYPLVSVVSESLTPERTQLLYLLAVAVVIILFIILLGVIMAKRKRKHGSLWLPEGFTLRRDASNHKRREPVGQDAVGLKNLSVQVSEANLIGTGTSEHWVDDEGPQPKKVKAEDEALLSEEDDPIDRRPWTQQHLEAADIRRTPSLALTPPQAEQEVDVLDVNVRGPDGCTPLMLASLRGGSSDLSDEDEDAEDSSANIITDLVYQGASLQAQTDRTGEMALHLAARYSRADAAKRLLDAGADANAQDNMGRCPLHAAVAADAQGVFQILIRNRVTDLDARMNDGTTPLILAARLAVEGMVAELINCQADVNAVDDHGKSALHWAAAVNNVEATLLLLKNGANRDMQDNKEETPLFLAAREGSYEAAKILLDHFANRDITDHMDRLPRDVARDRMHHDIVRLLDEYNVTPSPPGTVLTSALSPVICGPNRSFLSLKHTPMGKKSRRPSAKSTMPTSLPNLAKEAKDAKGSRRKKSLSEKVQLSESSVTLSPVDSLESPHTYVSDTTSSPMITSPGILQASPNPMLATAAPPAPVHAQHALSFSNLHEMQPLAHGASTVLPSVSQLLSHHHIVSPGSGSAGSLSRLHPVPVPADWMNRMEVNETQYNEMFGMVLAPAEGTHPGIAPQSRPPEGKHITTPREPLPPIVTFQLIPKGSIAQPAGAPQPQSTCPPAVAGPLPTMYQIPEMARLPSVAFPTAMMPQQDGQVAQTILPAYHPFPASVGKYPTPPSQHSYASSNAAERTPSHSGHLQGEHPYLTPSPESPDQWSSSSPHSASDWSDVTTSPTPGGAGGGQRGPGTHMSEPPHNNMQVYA

[6] = biological target: Pro-neuregulin-1, membrane-bound isoform (Homo sapiens) (UniProt Q02297); experiment: NRG1 binders on small-molecule microarrays, primary screen, psychiatric disease protein project, biochemical, small-molecule microarray, fluorescence 635/667 (AID 1075); conditions: NRG1 binding, 635 nm fluorescence, higher = more signal;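 also: score combines 667 nm spot fluorescence with signal to noise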
Pro-neuregulin-1, membrane-bound isoform (Homo sapiens), sequence (Q02297 whole entry, looked up, the tested form may be a part, canonical isoform): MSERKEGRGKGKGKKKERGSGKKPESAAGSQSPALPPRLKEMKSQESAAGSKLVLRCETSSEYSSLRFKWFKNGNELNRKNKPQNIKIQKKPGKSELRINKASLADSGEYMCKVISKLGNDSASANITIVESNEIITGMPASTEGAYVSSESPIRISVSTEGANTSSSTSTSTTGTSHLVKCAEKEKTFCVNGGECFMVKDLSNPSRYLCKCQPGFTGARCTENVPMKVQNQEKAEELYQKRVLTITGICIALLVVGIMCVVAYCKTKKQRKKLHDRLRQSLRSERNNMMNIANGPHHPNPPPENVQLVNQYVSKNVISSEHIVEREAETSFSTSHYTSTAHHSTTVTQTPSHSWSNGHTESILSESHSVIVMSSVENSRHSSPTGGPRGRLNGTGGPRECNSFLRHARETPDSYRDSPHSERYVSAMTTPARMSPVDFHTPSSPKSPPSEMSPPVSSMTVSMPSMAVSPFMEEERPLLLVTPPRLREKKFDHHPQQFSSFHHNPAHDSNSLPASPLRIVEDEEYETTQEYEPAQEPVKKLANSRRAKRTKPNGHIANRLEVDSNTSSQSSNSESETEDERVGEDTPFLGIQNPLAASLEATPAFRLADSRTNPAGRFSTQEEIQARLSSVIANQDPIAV

[7] = tested on: Neuregulin-1 EGF-like domain; experiment: binders of neuregulin-1 EGF-like domain, primary screen, biochemical, small-molecule microarray, 635 nm fluorescence (AID 1081); conditions: small-molecule microarray binding, higher = more signal;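 also: binding of the protein to compounds printed on small-molecule microarray slides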
[8] = FRG1 promoter luciferase signal modulators, primary screen, FRG1 inhibition for FSHD, cell-based, C2C12 myotubes, firefly/Renilla luciferase, luminescence (AID 1084); conditions: higher = more signal, called active from +8 up or from −8 down
[9] = binders of probe aFST on microarray, primary screen, stem cell growth factor project, biochemical, small-molecule microarray, fluorescence 635/667 (AID 1086); conditions: higher = more signal;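 also: score merges 667 nm fluorescence with signal-to-noise of each printed compound spot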
[10] = binders of probe aHhip on microarray, primary screen, stem cell growth factor project, biochemical, small-molecule microarray, fluorescence 635/667 (AID 1087); conditions: higher = more signal;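 also: score merges spot fluorescence at 667nm with spot signal to noise ratio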

| SMILES | composite z-score [1] | composite z-score [2] | composite z-score [3] | composite z-score [4] | composite z-score [5] | composite z-score [6] | composite z-score [7] | z-score [8] | composite z-score [9] | composite z-score [10] |
| --- | --- | --- | --- | --- | --- | --- | --- | --- | --- | --- |
| O=C(NCc1ccccc1)[C@@H]1c2ccccc2C(=O)N(C2CCCCC2)[C@H]1c1ccc(CO)cc1 | -1.15 | 0.149 | -0.0407 | 0.57 | -0.287 | 1.68 | 1.38 | -1.48 (inactive) | -0.309 | -0.283 |
| CCN(CC)c1ccc(N2CC=CC34O[C@@H]5/C=C\CCC(C)OC(=O)C5[C@H]3C(=O)N(CCCCCCO)[C@@H]4C2=O)cc1 (stereo not given in full) | 0.142 | 0.19 | -0.0766 | 0.69 | -0.498 | 0.374 | 1.4 | 0.316 (inactive) | -0.32 | 0.0373 |
| C=CCOC(=O)[C@@H]1[C@H]2C(=O)O[C@H](c3ccccc3)[C@H](c3ccccc3)N2[C@H](c2ccc(OCCOC(=O)[C@H]3C[C@H]4C(=O)N[C@@H](CCCC[N+](C)(C)C)C(=O)N4[C@H]3c3cccc(OCCO)c3)cc2)[C@@]12C(=O)Nc1ccc(I)cc12 | -0.542 | 0.391 | -0.0824 | 0.651 | 0.827 | -0.306 | 1.17 | 0.179 (inactive) | 0.166 | 0.154 |
| CN(C)CCCC[C@@H]1NC(=O)[C@H]2C[C@@H](C(=O)NCCCCCNC(=O)CS)[C@@H](c3ccc(O)cc3)N2C1=O | 0.594 | -0.149 | -0.203 | -0.122 | -1.21 | 0.356 | -0.458 | 0.348 (inactive) | -0.576 | -0.134 |
| O=C(NCc1ccccc1)[C@@H]1c2ccccc2C(=O)N(Cc2cc(F)cc(C(F)(F)F)c2)[C@H]1c1ccc(CO)cc1 | -0.307 | 0.582 | -0.0598 | 0.0655 | 0.558 | 0.393 | 1.32 | -1.67 (inactive) | 0.0906 | -0.179 |
| C=CCC(OC(C)=O)[C@@H]1[C@@H](N(Cc2cc3ccccc3o2)C(=O)c2ccc(C)cc2)c2cc(OCCCO)ccc2N1C(=O)c1ccc(-c2ccccc2)cc1 (stereo not given in full) | -0.292 | 0.195 | 0.0337 | 0.18 | 0.127 | -0.158 | -0.491 | -1.35 (inactive) | -0.21 | 0.113 |
| O=c1cccc(-c2ccc3ccccc3c2)o1 | 0.636 | -0.0452 | 0.114 | -0.183 | -0.383 | -0.288 | -0.602 | 7.42 (inactive) | 0.389 | -0.0022 |
| CCN(CC)c1ccc(N2CC=CC34O[C@@H]5/C=C\CCCOC(=O)C5[C@H]3C(=O)N(CCCO)[C@@H]4C2=O)cc1 (stereo not given in full) | 0.485 | -0.701 | -0.113 | -0.883 | -0.991 | 1.45 | 0.657 | 2.31 (inactive) | -1.19 | -0.137 |
| COc1cc2c(cc1O)C(c1ccc(CN3CCCC3)cc1)N(Cc1sc3ccccc3c1Cl)CC2 (stereo not given) | 0.719 | -0.002 | -0.0687 | 0.156 | 0.805 | 0.072 | 1.17 | 0.0314 (inactive) | 1.38 | -0.214 |
| C=C(CCCC)/C(=C/C[C@@H](OC(=O)c1ccncc1)c1ccc(CO)o1)c1cc(C(=O)OC)ccc1OC | -0.489 | 1.44 | -0.0887 | 0.318 | 0.738 | 1.52 | 1.27 | -0.986 (inactive) | 0.448 | 0.0722 |
| C=CCC(OC(C)=O)[C@@H]1[C@@H](N(Cc2cc3ccccc3o2)C(=O)c2cccc3ccccc23)c2cc(OCCCO)ccc2N1C(=O)Cc1ccc2ccccc2c1 (stereo not given in full) | -0.0977 | 0.0901 | -0.0383 | 0.0537 | -0.127 | 0.144 | 0.195 | -2.3 (inactive) | 0.309 | 0.0749 |
| O=C1OCCC/C=C\[C@H]2OC34C=CCN(CCN5CCOCC5)C(=O)[C@H]3N(CCO)C(=O)[C@@H]4C12 (stereo not given in full) | -0.163 | -0.435 | -0.154 | -0.313 | -1.12 | -0.501 | 0.843 | 0.808 (inactive) | -0.382 | -0.137 |
| CC(C)C[C@@H]1NC(=O)[C@@H]2C[C@H](C(=O)NCCCCN(C)C)[C@H](c3ccc(O)cc3)N2C1=O | 0.493 | -0.202 | -0.167 | -1.02 | -1.32 | -0.343 | 0.443 | 1.92 (inactive) | -0.819 | -0.0296 |
| CCOC(=O)C[C@H]1[C@H](OC(=O)c2cc3ccccc3oc2=O)[C@@H](NC(=O)c2ccc3ccccc3c2)c2cc(OCCCO)ccc2N1C(=O)c1ccccc1 | -0.444 | -0.183 | 0.0087 | 0.973 | 0.525 | -0.0064 | 1.13 | 0.0705 (inactive) | 0.623 | -0.0994 |
| COc1ccc([Si](C)(C)[C@@H]2[C@@H](CCO)O[C@]3(C(=O)N(Cc4cccc(N5CCCCC5=O)c4)c4ccccc43)[C@H]2C)cc1 | -0.191 | 0.692 | -0.134 | 0.877 | 0.869 | 1.06 | 0.967 | -3.27 (inactive) | 0.263 | -0.0618 |
| CCCCC(=O)N(Cc1ccccc1F)[C@@H]1CC(C(=O)NCCO)=C[C@H](Oc2c(I)cc(CO)cc2OC)[C@H]1O | -0.451 | 0.686 | -0.0462 | 0.228 | 1.17 | 1.47 | 1.42 | -0.84 (inactive) | 0.442 | 0.27 |
| CCCC[C@H]1OB(O)C[C@H]2C1=C(COc1ccccc1)C[C@H]1C(=O)N(Cc3ccccc3)C(=O)[C@H]12 | -0.331 | -0.413 | -0.0434 | 0.418 | 0.0238 | 0.117 | 1.07 | 0.132 (inactive) | -0.0344 | 0.0623 |
| O=C1C2C=CC(C(O)c3cccc4ccccc34)N(n3cnnc3)C2C(=O)N1Cc1ccccc1 (stereo not given) | 1.45 | 0.0748 | 0.737 | 0.774 | 0.309 | 0.704 | 0.821 | -0.259 (inactive) | 1.8 | 0.506 |
| O=C(N1CCCCC1)[C@]1(CCS(=O)(=O)c2ccccc2)N=C(c2ccc(OCCCO)cc2)O[C@@H]1c1ccccc1 | 1.04 | 0.815 | 0.215 | 0.803 | 0.773 | 1.49 | 1.11 | -1.79 (inactive) | 0.636 | 0.0623 |
| C=CCC(OC(C)=O)[C@@H]1[C@@H](N(Cc2ccc(-c3cccc(C(F)(F)F)c3)o2)C(=O)Cc2ccc(OC)cc2)c2cc(OCCCO)ccc2N1C(=O)Cc1ccc(OC)cc1 (stereo not given in full) | -0.0741 | 0.185 | -0.0739 | -0.118 | -0.17 | 0.783 | -0.92 | 0.0712 (inactive) | -0.239 | -0.16 |
| COC(=O)[C@@]1(Cc2ccc(OC)cc2)[C@H]2c3cc(C(=O)N(C)C)n(Cc4ccc(OC)c(OC)c4)c3C[C@H]2CN1C(=O)c1ccccc1 | 0.42 | 0.796 | -0.0824 | 0.336 | 1.73 | 1.86 | 1.28 | 0.889 (inactive) | 1.39 | 0.525 |
| COCCOC(=O)N1C(=O)[C@@]2(c3cc(C#CC4=CCCCC4)ccc31)[C@H](c1ccc(OCCO)cc1)N1[C@H](c3ccccc3)[C@H](c3ccccc3)OC(=O)[C@H]1[C@@H]2C(=O)Nc1nc2ccccc2s1 | -0.368 | 0.115 | -0.104 | 0.854 | 1.4 | 0.93 | 1.12 | 1.89 (inactive) | 0.241 | 0.0722 |
| COCCOC(=O)N1C(=O)[C@@]2(c3ccccc31)[C@H](C(=O)N1CCCCCCC1)[C@H]1C(=O)O[C@H](c3ccccc3)[C@H](c3ccccc3)N1[C@@H]2c1ccccc1OCCO | 3.82 | 1.77 | 0.679 | 0.684 | 1.3 | 1.84 | 1.38 | -0.91 (inactive) | 3.36 | 3.52 |
| CC1CC/C=C\[C@H]2OC34C=CCN(c5ccc6ccccc6c5)C(=O)[C@H]3N(CCCCCO)C(=O)[C@@H]4C2C(=O)O1 (stereo not given in full) | -0.46 | -0.0205 | -0.159 | -1.01 | -1.04 | -0.712 | -0.734 | 0.772 (inactive) | -0.818 | -0.306 |
| C=CCNC(=O)[C@@H]1[C@H]2C(=O)O[C@H](c3ccccc3)[C@H](c3ccccc3)N2[C@H](c2ccccc2OCCO)[C@@]12C(=O)N(C(=O)OCCOC)c1ccc(C#CCC(C(=O)OC)C(=O)OC)cc12 | 2.39 | 0.691 | 0.605 | 1.16 | 1.6 | 2.26 | 1.31 | 0.847 (inactive) | 3.09 | 0.856 |
| CCOC(=O)C[C@H]1[C@H](OC(=O)c2ccc(C(=O)c3ccccc3)cc2)[C@@H](NC(=O)c2ccc3ccccc3n2)c2cc(OCCCO)ccc2N1C(=O)c1ccc2ccccc2n1 | -0.153 | 0.0772 | -0.16 | 0.56 | 0.876 | 1 | 0.421 | -2.18 (inactive) | 0.845 | -0.201 |
| Cc1ccc(N2C(=O)c3ccccc3[C@@H](C(=O)NC(C)C)[C@@H]2c2ccc(CO)cc2)nc1 | 0.675 | -0.374 | -0.0598 | 0.079 | -0.333 | -0.318 | 1.27 | 0.822 (inactive) | -1.08 | -0.0994 |
| O=S(=O)(NCCCO)c1ccc(Br)cc1 | -0.109 | 1.04 | -0.112 | 0.209 | 0.433 | 1.07 | 1.07 | -1.91 (inactive) | 0.14 | -0.226 |
| C=C(COC)/C(=C/C[C@H](OC(C)=O)c1ccccc1OCCO)c1cnc2ccccc2c1 | -0.419 | -0.288 | -0.0366 | 1.08 | 1.33 | 1.19 | 1.13 | -0.267 (inactive) | 0.101 | 0.142 |
